In all, about 5,500 compounds went through this assay and about 2,000 (36%) were called active. Inconclusive results (about 18%) are left out. Rule as the data show it: active = normalized growth mostly below about 0.91 (no sharp cut-off); inconclusive = no clear call, values can overlap the other calls; inactive = mostly above about 0.92. Some of the results follow.
Experiment: chemical genetic growth profiling, strain panel (AID 1159580);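 also: tested at 20 µM; growth read once vehicle control cultures reached saturation at 30 °C; 1 = growth at the plate median or of vehicle wells; lower values mean less growth of the strain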
Conditions: S. cerevisiae deletion strains, growth OD
[1] = locus YAL013W, strain DEP1, active compounds read low
[2] = locus YBR229C, strain ROT2, active compounds read low
[3] = locus YCL061C, strain MRC1, active compounds read low
[4] = locus YDL101C, strain DUN1, active compounds read low
[5] = locus YDR150W, strain NUM1, active compounds read low
[6] = locus YEL061C, strain CIN8, active compounds read low
[7] = locus YGR078C, strain PAC10, active compounds read low
[8] = locus YHR030C, strain SLT2, active compounds read low
[9] = locus YHR087W, strain rtc3, active compounds read low
[10] = locus YJL187C, strain SWE1, active compounds read low
[11] = locus YJR043C, strain POL32, active compounds read low
[12] = locus YJR075W, strain HOC1, active compounds read low
[13] = locus YLR039C, strain RIC1, active compounds read low
[14] = locus YLR058C, strain SHM2 (second series), active compounds read low
[15] = locus YLR085C, strain ARP6, active compounds read low
[16] = locus YLR262C, strain YPT6, active compounds read low
[17] = locus YML094W, strain GIM5, active compounds read low
[18] = locus YMR219W, strain ESC1, active compounds read low
[19] = locus YMR263W, strain SAP30, active compounds read low
[20] = locus YNL153C, strain GIM3, active compounds read low
[21] = locus YNL298W, strain CLA4 (second series), active compounds read low
[22] = locus YNL322C, strain KRE1, active compounds read low
[23] = locus YNR030W, strain Alg12, active compounds read low
[24] = locus YOL006C, strain TOP1, active compounds read low
[25] = locus YPL055C, strain LGE1, active compounds read low
[26] = locus YPL241C, strain CIN2, active compounds read low
[27] = locus YPR135W, strain CTF4, active compounds read low

Measured: normalized growth

CCc1nnc(N=CNO)s1
inactive: [1] 0.956 | [3] 0.913 | [4] 0.932 | locus YDL134C, strain PPH21, active compounds read low 0.989 | [5] 0.978 | [7] 0.973 | locus YGR229C, strain SMI1, active compounds read low 0.992 | [11] 0.97 | [13] 0.967 | [14] 1 | [15] 0.803 | [16] 0.947 | [19] 0.968 | [20] 0.965 | [22] 1.01 | [23] 0.944 | [25] 0.909 | [26] 0.99 | [27] 0.795
active: [2] 0.846 | [6] 0.843 | [8] 0.573 | [9] 0.79 | [10] 0.817 | [12] 0.809 | [17] 0.855 | [18] 0.879 | [21] 0.823 | [24] 0.465

Cc1oc(C(C)(C)C)cc1C(=O)Nc1ccc([N+](=O)[O-])cc1
active: [1] 0.903 | [5] 0.786 | [8] 0.584 | [13] 0.678 | [16] 0.786 | [21] 0.788 | [23] 0.816 | [25] 0.688 | [27] 0.484
inactive: [2] 0.976 | [3] 0.984 | [4] 1.03 | [6] 0.911 | [7] 0.98 | [9] 0.958 | [11] 0.966 | [12] 0.974 | [14] 0.992 | [15] 0.813 | [17] 0.873 | [18] 0.997 | [19] 0.943 | locus YMR307W, strain GAS1, active compounds read low 0.752 | [20] 0.998 | [22] 0.996 | [24] 0.88 | [26] 0.997

COC(=O)C1=COC(OC2OC(CO)C(O)C(O)C2O)C2C(C)CC(=O)C12 (stereo not drawn)
inactive: locus YAL021C, strain ccr4, active compounds read low 1.03 | locus YAL026C, strain drs2, active compounds read low 1.02 | locus YAL030W, strain snc1, active compounds read low 1.03 | locus YBL061C, strain skt5, active compounds read low 1.02 | locus YBR009C, strain hhf1, active compounds read low 1.01 | locus YBR023C, strain chs3, active compounds read low 1.03 | locus YBR171W, strain sec66, active compounds read low 1.04 | locus YBR231C, strain swc5, active compounds read low 1.04 | locus YBR279W, strain paf1, active compounds read low 1.03 | locus YCL011C, strain gbp2, active compounds read low 1.03 | locus YCL016C, strain dcc1, active compounds read low 1.02 | [3] 1.03 | locus YCL069W, strain vba3, active compounds read low 1.03 | locus YCR088W, strain abp1, active compounds read low 1.03 | locus YDL005C, strain med2, active compounds read low 1.04 | locus YDL040C, strain nat1, active compounds read low 1.03 | locus YDR001C, strain nth1, active compounds read low 1.03 | locus YDR069C, strain doa4, active compounds read low 1.02 | locus YDR137W, strain rgp1, active compounds read low 1.07 | locus YDR159W, strain sac3, active compounds read low 1.01 | locus YDR195W, strain ref2 1.02 | locus YDR297W, strain sur2, active compounds read low 1.02 | locus YDR334W, strain swr1, active compounds read low 1.03 | locus YDR335W, strain msn5, active compounds read low 1.03 | locus YDR392W, strain spt3, active compounds read low 0.935 | locus YEL003W, strain gim4, active compounds read low 1.03 | locus YEL037C, strain rad23, active compounds read low 1.02 | locus YEL061C, strain CIN8 (second series), active compounds read low 1.03 | locus YER015W, strain faa2, active compounds read low 1.04 | locus YER016W, strain bim1, active compounds read low 1.04 | locus YER111C, strain swi4, active compounds read low 1.03 | locus YER155C, strain BEM2 (second series), active compounds read low 1.02 | locus YFR010W, strain ubp6, active compounds read low 1.03 | locus YGL167C, strain pmr1, active compounds read low 1.03 | locus YGL173C, strain kem1, active compounds read low 1.03 | locus YGL227W, strain vid30, active compounds read low 1.03 | locus YGL240W, strain doc1, active compounds read low 1.02 | locus YGL253W, strain hxk2, active compounds read low 1.05 | locus YHR013C, strain ard1, active compounds read low 1.07 | locus YHR027C, strain rpn1, active compounds read low 1.03 | locus YHR142W, strain chs7, active compounds read low 1.04 | locus YJL092W, strain hpr5, active compounds read low 1.03 | locus YJL095W, strain BCK1 (second series), active compounds read low 1.03 | locus YJL115W, strain asf1, active compounds read low 1.02 | locus YJL129C, strain trk1, active compounds read low 1.06 | locus YJL154C, strain vps35, active compounds read low 1.02 | locus YJL164C, strain tpk1, active compounds read low 1.01 | locus YJL166W, strain qcr8, active compounds read low 1.05 | [10] 1.04 | locus YKL160W, strain elf1, active compounds read low 1.04 | locus YKR026C, strain gcn3, active compounds read low 1.03 | locus YKR091W, strain srl3, active compounds read low 1.02 | locus YLL001W, strain dnm1, active compounds read low 1.05 | locus YLL026W, active compounds read low 1.02 | locus YLL041C, strain sdh2, active compounds read low 1.02 | locus YLR027C, strain aat2, active compounds read low 1.02 | locus YLR221C, strain rsa3, active compounds read low 1.03 | locus YLR258W, strain gsy2, active compounds read low 1.01 | locus YLR262C, strain YPT6 (second series), active compounds read low 1.05 | locus YLR320W, strain mms22, active compounds read low 1.04 | locus YLR342W, strain FKS1, active compounds read low 1.03 | locus YLR357W, strain rsc2, active compounds read low 1.05 | locus YLR370C, strain arc18, active compounds read low 1.03 | locus YLR384C, strain iki3, active compounds read low 1.02 | locus YML120C, strain ndi1, active compounds read low 1.03 | locus YMR058W, strain fet3, active compounds read low 1.03 | locus YMR125W, strain sto1, active compounds read low 1.04 | locus YMR129W, active compounds read low 1.03 | locus YMR205C, strain PFK2, active compounds read low 1.05 | locus YMR231W, strain pep5, active compounds read low 1.03 | locus YNL071W, strain lat1, active compounds read low 1.04 | locus YNL209W, strain ssb2, active compounds read low 1.02 | locus YNL248C, strain rpa49, active compounds read low 1.06 | locus YNL322C, strain KRE1 (second series), active compounds read low 1.03 | locus YNR049C, strain mso1, active compounds read low 1.02 | locus YOR001W, strain rrp6, active compounds read low 0.987 | locus YOR070C, strain gyp1, active compounds read low 1.02 | locus YOR080W, strain dia2, active compounds read low 1.02 | locus YOR083W, strain WHI5, active compounds read low 1.04 | locus YOR106W, strain vam3, active compounds read low 1.09 | locus YOR265W, strain rbl2, active compounds read low 1.01 | locus YOR270C, strain vph1, active compounds read low 1.11 | locus YOR290C, strain snf2, active compounds read low 1.03 | locus YPL051W, strain arl3, active compounds read low 1.04 | locus YPL078C, strain atp4, active compounds read low 1.06 | locus YPL106C, strain sse1, active compounds read low 1.01 | locus YPL240C, strain hsp82, active compounds read low 1.02
